# Assay results as given in publication PMC5700166.
# Where a chain is given by its changes, count along the chain named.
# What was measured:
# Experiment in all cases: protein-binding microarray (PBM); PBM: ~300 nM protein, 6 mM HEPES pH 7.8, 80 mM KCl, 0.5 mM EDTA, 0.5 mM EGTA, 6% glycerol, 35 ng/ul poly-dIdC, 1% milk, 1 h, room temperature; Ap Aiptasia and Nv Nematostella (sea anemones) / Co Capsaspora / Aq Amphimedon (sponge) / Dm Drosophila / Hu human; RHD is the Rel homology domain; high values mean tight binding
# Conditions in all cases: dsDNA, one strand shown
# GST-Ap-NF-kB RHD = target: T1, GST-Ap-NF-kB RHD (Exaiptasia pallida (Aiptasia), UniProt A0A913YAJ5 2-422)
# T1 sequence: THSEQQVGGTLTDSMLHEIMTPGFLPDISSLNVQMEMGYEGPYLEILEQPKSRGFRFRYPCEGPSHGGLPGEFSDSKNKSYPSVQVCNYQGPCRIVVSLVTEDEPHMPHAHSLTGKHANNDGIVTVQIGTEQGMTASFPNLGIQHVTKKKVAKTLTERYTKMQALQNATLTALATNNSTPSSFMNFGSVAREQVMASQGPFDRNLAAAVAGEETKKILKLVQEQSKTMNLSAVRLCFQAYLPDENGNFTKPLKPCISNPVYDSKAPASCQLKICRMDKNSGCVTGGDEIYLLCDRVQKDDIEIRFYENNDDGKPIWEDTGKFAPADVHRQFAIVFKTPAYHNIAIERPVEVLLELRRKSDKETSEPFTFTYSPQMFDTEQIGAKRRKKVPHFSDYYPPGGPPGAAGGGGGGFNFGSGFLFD
# [1] = target: T2, GST-Nv-NF-kB (Cys allele) (Nematostella vectensis, UniProt E5G601 2-411)
# T2 sequence: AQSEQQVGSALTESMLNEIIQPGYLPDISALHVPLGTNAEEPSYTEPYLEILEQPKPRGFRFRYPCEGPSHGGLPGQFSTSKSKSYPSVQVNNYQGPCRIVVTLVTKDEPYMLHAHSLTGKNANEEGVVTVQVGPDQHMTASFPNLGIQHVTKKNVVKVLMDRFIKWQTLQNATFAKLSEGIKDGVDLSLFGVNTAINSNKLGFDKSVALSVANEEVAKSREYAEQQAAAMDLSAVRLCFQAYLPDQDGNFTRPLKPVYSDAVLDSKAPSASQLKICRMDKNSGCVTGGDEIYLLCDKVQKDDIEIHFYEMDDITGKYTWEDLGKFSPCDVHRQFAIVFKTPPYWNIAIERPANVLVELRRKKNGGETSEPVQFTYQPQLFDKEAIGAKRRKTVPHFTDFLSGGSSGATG
# [2] = target: T3, GST-Nv-NF-kB (Ser allele) (Nematostella vectensis, UniProt A7UNT2 2-411)
# T3 sequence: T2 sequence with Q21R, C66S, S207N, E215Q, V217A, E225K, A268E, D399E
# GST-Co-NF-kB = target: T4, GST-Co-NF-kB (Capsaspora owczarzaki, UniProt F1ARL5 200-546)
# T4 sequence: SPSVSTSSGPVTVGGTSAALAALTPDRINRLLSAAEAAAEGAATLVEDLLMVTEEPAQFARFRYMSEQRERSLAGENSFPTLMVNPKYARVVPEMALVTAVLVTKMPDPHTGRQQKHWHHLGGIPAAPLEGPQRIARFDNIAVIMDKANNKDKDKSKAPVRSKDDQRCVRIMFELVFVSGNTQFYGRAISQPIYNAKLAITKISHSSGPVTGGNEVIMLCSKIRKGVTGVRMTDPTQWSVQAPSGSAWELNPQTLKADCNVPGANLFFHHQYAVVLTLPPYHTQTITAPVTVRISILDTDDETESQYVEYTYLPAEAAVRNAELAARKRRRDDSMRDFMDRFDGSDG
# GST-Dm-Relish = target: T5, GST-Dm-Relish (Drosophila melanogaster, UniProt Q94527 99-473)
# T5 sequence: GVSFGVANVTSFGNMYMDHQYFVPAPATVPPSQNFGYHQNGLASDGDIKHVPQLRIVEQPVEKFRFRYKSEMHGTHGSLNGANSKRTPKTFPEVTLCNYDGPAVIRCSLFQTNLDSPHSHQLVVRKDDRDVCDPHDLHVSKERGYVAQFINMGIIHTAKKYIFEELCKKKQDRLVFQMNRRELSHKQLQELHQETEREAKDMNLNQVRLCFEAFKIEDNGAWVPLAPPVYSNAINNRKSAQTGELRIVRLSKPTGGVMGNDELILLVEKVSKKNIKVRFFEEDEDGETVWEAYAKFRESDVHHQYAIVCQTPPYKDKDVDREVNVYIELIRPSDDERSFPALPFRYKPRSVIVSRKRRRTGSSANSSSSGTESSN
# GST-Aq-NF-kB = target: T6, GST-Aq-NF-kB (Amphimedon queenslandica, UniProt A9Y5G7 2-389)
# T6 sequence: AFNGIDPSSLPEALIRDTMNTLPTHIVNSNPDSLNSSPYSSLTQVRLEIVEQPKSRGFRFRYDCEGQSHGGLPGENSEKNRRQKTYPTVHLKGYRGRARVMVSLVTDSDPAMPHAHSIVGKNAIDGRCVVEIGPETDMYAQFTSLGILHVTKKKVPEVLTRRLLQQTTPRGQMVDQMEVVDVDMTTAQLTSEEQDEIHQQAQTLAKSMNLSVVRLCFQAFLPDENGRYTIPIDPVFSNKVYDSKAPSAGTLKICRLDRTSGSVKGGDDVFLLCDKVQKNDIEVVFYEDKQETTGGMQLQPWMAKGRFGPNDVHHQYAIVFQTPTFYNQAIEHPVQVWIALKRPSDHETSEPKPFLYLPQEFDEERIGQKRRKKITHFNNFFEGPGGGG
# GST-Hu-p50 = GST-Hu-p50 (Homo sapiens, UniProt P19838 7-356)
# GST-Hu-p50, sequence (P19838 7-356): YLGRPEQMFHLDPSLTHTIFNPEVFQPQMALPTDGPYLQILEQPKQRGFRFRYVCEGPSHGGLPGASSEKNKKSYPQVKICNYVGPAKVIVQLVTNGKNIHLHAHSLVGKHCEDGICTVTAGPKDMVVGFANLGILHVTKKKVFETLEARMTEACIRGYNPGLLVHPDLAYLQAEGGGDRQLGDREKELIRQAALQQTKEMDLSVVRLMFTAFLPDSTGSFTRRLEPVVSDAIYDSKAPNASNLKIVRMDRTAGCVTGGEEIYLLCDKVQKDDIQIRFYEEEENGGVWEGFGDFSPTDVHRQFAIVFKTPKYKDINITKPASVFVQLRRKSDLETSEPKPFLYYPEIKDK
Sequence,binding signal (GST-Ap-NF-kB RHD) [z-score],binding signal [1] [z-score],binding signal [2] [z-score],binding signal (GST-Co-NF-kB) [z-score],binding signal (GST-Dm-Relish) [z-score],binding signal (GST-Aq-NF-kB) [z-score],binding signal (GST-Hu-p50) [z-score]
CCGATTAACATCAGGGGGATCTATGATGTTAATCGGGTCTTGATTCGCTTGACGCTGCTG,6.31,5.52,6.98,4.28,5.1,4.5,5.83
CCGATTAACATCACGGGGGAATATGATGTTAATCGGGTCTTGATTCGCTTGACGCTGCTG,8.53,7.14,7.03,10.6,4.66,5.84,6.21
CCGATTAACATCAGGGAAAACTATGATGTTAATCGGGTCTTGATTCGCTTGACGCTGCTG,3.76,5.55,7.33,5.67,1.67,4.07,4.03
CCGATTAACATCAAGGGGAAGGGTGATGTTAATCGGGTCTTGATTCGCTTGACGCTGCTG,4.52,5.48,5.81,3.95,2,4.16,4.32
CCGATTAACATCAGACTTCCCCCTGATGTTAATCGGGTCTTGATTCGCTTGACGCTGCTG,7.28,7.38,7.81,7.84,7.18,6.8,6.2
CCGATTAACATCAATTATCCCCCTGATGTTAATCGGGTCTTGATTCGCTTGACGCTGCTG,6.74,5.48,6.6,7.87,4.31,5.15,5.52
CCGATTAACATCAAGTTCCCCCATGATGTTAATCGGGTCTTGATTCGCTTGACGCTGCTG,7.14,6.4,6.97,10.1,4.93,5.56,6.24
CCGATTAACATCAGGGGAAAACATGATGTTAATCGGGTCTTGATTCGCTTGACGCTGCTG,6.62,7.81,9.93,8.6,5.04,6.17,6.18
CCGATTAACATCAAATTTCCCCTTGATGTTAATCGGGTCTTGATTCGCTTGACGCTGCTG,8.8,10.8,13.2,7.98,7.38,8.06,7.51
CCGATTAACATCAGGGAATCACATGATGTTAATCGGGTCTTGATTCGCTTGACGCTGCTG,1.95,2.66,2.47,2.22,9.15,3.28,1.14
CCGATTAACATCAGGGAATTCTATGATGTTAATCGGGTCTTGATTCGCTTGACGCTGCTG,5.04,6.52,6.75,3.81,3.59,5.61,4.8
CCGATTAACATCAAAATACTCCCTGATGTTAATCGGGTCTTGATTCGCTTGACGCTGCTG,5.1,4.6,4.49,2.79,1.83,4.2,3.64
CCGATTAACATCAGGGGATTTACTGATGTTAATCGGGTCTTGATTCGCTTGACGCTGCTG,8.92,9.25,10.4,3.45,10.5,7.83,7.61
CCGATTAACATCAGGGGAGATAATGATGTTAATCGGGTCTTGATTCGCTTGACGCTGCTG,5.17,5.28,5.56,6.03,1.79,2.74,3.67
CCGATTAACATCACTATACCCCCTGATGTTAATCGGGTCTTGATTCGCTTGACGCTGCTG,4.71,2.52,3.85,4.36,2.21,2.68,3.41
CCGATTAACATCAGGGGGGACTATGATGTTAATCGGGTCTTGATTCGCTTGACGCTGCTG,5.46,5.17,4.88,5.47,4.09,4.64,3.99
CCGATTAACATCAGGGAACACCCTGATGTTAATCGGGTCTTGATTCGCTTGACGCTGCTG,5.03,4.73,1.87,2.35,8.18,7.15,3.05
CCGATTAACATCAATATTTCCCCTGATGTTAATCGGGTCTTGATTCGCTTGACGCTGCTG,8.09,10.1,13.2,10.7,5.87,6.9,7.24
CCGATTAACATCACGGGGAAACCTGATGTTAATCGGGTCTTGATTCGCTTGACGCTGCTG,7.51,7.32,9.2,8.87,7.04,6.23,5.72
CCGATTAACATCAATTTCCCCCATGATGTTAATCGGGTCTTGATTCGCTTGACGCTGCTG,7.52,7.6,8.86,10.7,4.97,6.34,6.86
CCGATTAACATCAAGGGGGTACTTGATGTTAATCGGGTCTTGATTCGCTTGACGCTGCTG,4.81,3.89,4.77,2.92,2.88,3.78,4.47
CCGATTAACATCAAATTTCCCACTGATGTTAATCGGGTCTTGATTCGCTTGACGCTGCTG,2.73,4.26,4.5,4.39,3.33,4.27,4.02
CCGATTAACATCAGGGGAAGTTATGATGTTAATCGGGTCTTGATTCGCTTGACGCTGCTG,7.14,9.1,9.37,7.7,7.34,7.08,6.64
CCGATTAACATCATATGGGAAAATGATGTTAATCGGGTCTTGATTCGCTTGACGCTGCTG,1.55,3.76,4.82,3.09,1.12,2.17,2.72
